Results on 104 compounds are retold here after ChEMBL document CHEMBL3988442, “University of Dundee, Small-Polar-MMV Screening Library” (2021).

The campaign covered roughly 48,000 compounds. About 13,000 (27%) showed an effect of 50% or more. This is one part of the list.

This test deals with Wolbachia pipientis. As to the kind of experiment: Anti-Wolbachia Cell-Based Screen. Format: functional. On the set-up: scale not given: in the data most compounds retested in dose-response had high values. Conditions: 5 µM.
As for `COc1ccnc(NCc2ccccc2Cn2cccn2)n1`, the “Percent Effect” value is recorded as 13.47%. Take `O=C(Nc1cccc(OCc2ccc(F)cc2)c1)C1COCCO1` (centres undefined): the “Percent Effect” value was found to be -6.014%.

For the compound `CC(C)NC(=O)[C@H]1C[C@@H]2[C@@H](C1)OCCN2CC1CC1.O=C(O)C(F)(F)F`, the “Percent Effect” value is -2.648%. The result for `O=C(NCc1nc(C2CCCCC2)no1)C1CC(=O)N(C2CC2)C1` (centres undefined) reads -21.27%; that for `Cc1c(Br)cccc1CNC1(CCO)CCOCC1`, -8.762%; that for `CCn1c(C(=O)N2CCCN(CC(N)=O)CC2)cc2ccccc21`, 113.2%. The figure for `COc1cccc(-c2noc(C3CCN(Cc4ccccc4F)C3)n2)c1.Cl` (centres undefined) is 108.2%; for `Cc1nnc(NCc2cccnc2N(C)C)c(C#N)c1C` it is -6.334%. As for `COc1ccc(CNC(=O)NC2CCN(CC(F)F)CC2)cc1C`, the “Percent Effect” value is 8.282%. The figure for `CCC(=O)N(CC)C(c1cccnc1)c1ccc2c(c1)CCO2` (centres undefined) is -9.514%; for `CCNC(=O)C(C)NC(=O)Nc1ccccc1SCC` (centres undefined) it is -19.41%; for `CN(Cc1ccsc1)C(=O)c1cc2c([nH]c1=O)CCCC2=O` it is 2.933%. The figure for `O=C(c1cccc(-c2ncc[nH]2)c1)N1CC[C@H](CO)[C@@H](O)C1` is -2.343%; for `Cn1cc(N2CCCC(Nc3ccc4c(c3)CCCO4)C2=O)cn1` (centres undefined) it is 3.281%; for `CCN(CC)c1ncnc2c1CCN(CC1CCOCC1)CC2.O=C(O)C(F)(F)F` it is -1.394%. The figure for `Cc1cc(C)nc(CNC(=O)C(c2cccnc2)N2CCOCC2)n1` (centres undefined) is 12.66%.

Consider `Cc1cc(C)c2c(N3CCC(C(=O)N4CCOCC4)CC3)ncnc2n1`, for which the “Percent Effect” value is 125.4%. The figure for `CC(c1ccc(Cl)cc1)N1CCN(CCNS(C)(=O)=O)CC1` (centres undefined) is -1.965%. The figure for `CCc1nccn1C1CCCN(C(=O)c2cnn3ccc(C)nc23)C1` (centres undefined) is -1.055%; for `COCCN1CCCn2c(nc(CNC(=O)COC)cc2=O)C1.O=C(O)C(F)(F)F` it is 101.5%. The result for `CN(C)C(=O)N1CCN(C(=O)c2ccccc2)CC2(CNC(=O)C2)C1` (centres undefined) reads 9.343%; that for `OC(CN1CCCCCCC1)c1ccc(F)cc1` (centres undefined), -2.886%. For `N#Cc1cccc(N2CCC(CO)(CCc3ccccc3)CC2)n1`, the “Percent Effect” value is reported as -13.62%.

Take `CCOC(=O)N1CCc2ccccc2C12CCNCC2.Cl`: the “Percent Effect” value was 93.5%. The figure for `Cc1nn(C)cc1C(=O)N1CCCn2nc(CN3CC[C@H](F)C3)cc2C1` is 10.52%; for `O=C1NCC(C(=O)Nc2ncc(Cc3ccccc3F)s2)N1` (centres undefined) it is 80.55%. The figure for `Oc1cc(CN2CCCCC2c2cccnc2)nc2c(F)cccc12` (centres undefined) is -16.88%. For the compound `Cc1csc(N2CCCN(Cc3ccn(C)c(=O)c3)CC2)n1`, the “Percent Effect” value was 2.494%.

For the compound `Cl.O=C1CC(NCc2cnc(N3CCCC3)nc2)CN1c1ccccc1` (centres undefined), the “Percent Effect” value is reported as 36.64%. Take `COc1ncccc1NC(=O)N1CCCC1c1cc(C)no1` (centres undefined): the “Percent Effect” value was determined as -4.048%. The figure for `CS(=O)(=O)N1CCN(Cc2c(O)ccc3oc4c(c23)CCCC4)CC1` is -24.14%; for `Cc1ccc(C(=O)N2CCC(O)(CN3CCc4ccccc4C3)C2)s1` (centres undefined) it is 99.66%.

For `CC(C)NC(=O)CCCn1cnc2ccccc2c1=O`, the “Percent Effect” value came to 103.3%. The figure for `O=C(CCc1cc(O)no1)N1CCCC(COc2ccccc2F)C1` (centres undefined) is -3.381%; for `CC(C)c1n[nH]c(C(=O)Nc2ccncc2)c1Br` it is -16.38%; for `Cc1ccc(N2CCCC(N(C)Cc3nnc(C4CC4)o3)C2)nn1` (centres undefined) it is -13.84%. The result for `Cc1ccc(C(C(=O)N2CCN(C(=O)c3ccc[nH]3)CC2)N(C)C)cc1` (centres undefined) reads 1.987%; that for `Cc1cccc2c1nc(CCO)n2-c1ccc(C(=O)N2CCCC2)o1`, 4.629%. As for `Cc1nc2c(cc1C(=O)O)CCN(Cc1ccsc1)CC2.O=C(O)C(F)(F)F.O=C(O)C(F)(F)F`, the “Percent Effect” value is listed as 107%. The figure for `Cn1cnnc1S(=O)(=O)C1CCN(C(=O)c2ccsc2)CC1` is -15.33%. The figure for `CN(Cc1cnccn1)CC1CCOc2ccccc2C1` (centres undefined) is 5.577%; for `Cc1cnn(CC2CCCN2C(=O)c2ccccc2-n2cnnn2)c1` (centres undefined) it is 114.3%; for `Cc1nc(C)c(C(=O)NCC(c2ccccc2Cl)N2CCOCC2)s1` (centres undefined) it is 6.115%. Take `CCc1nnsc1C(=O)NCc1c(C)nn(CCOC)c1C`: the “Percent Effect” value came to 22.53%. For the compound `O=C(c1cc[nH]n1)N(Cc1cccc(O)c1)CC1CC1`, the “Percent Effect” value was -5.824%. The figure for `FC(F)(F)c1csc(N2CCN(Cc3ccccn3)CC2)n1` is 72.86%; for `c1cnn(CC2CN(CC3CCCCC3)CCO2)c1` (centres undefined) it is 102.2%. The result for `Cc1ccccc1N1CCN(C(=O)CC(C)C)CC1` reads -38.06%; that for `COc1ccc(-n2ncc(C(C)NC3CCSCC3)c2C)cc1` (centres undefined), -4.294%. The figure for `CC(=O)N1CC[C@H]2OCC[C@@H](C(=O)Nc3cccnc3C)[C@H]2C1` is 87.27%; for `COc1ccc(C(=O)NCC(c2cccn2C)N2CCCC2)cc1OC` (centres undefined) it is 118.2%.

As for `O=C(CCCNC(=O)C1CCCO1)Nc1ccc(Cl)cc1` (centres undefined), the “Percent Effect” value is 123.9%.

For the compound `O=C(O)CCc1cc2n(n1)CCCN(C(=O)c1cc3ccccc3s1)C2`, the “Percent Effect” value is 6.416%. For the compound `COc1ccc(C(=O)N2CCCC2c2cnn(C)c2)cn1` (centres undefined), the “Percent Effect” value came out at 112.3%. Turning to `Cc1nccn1C1CCCN(C(=O)c2ccc3cc[nH]c3c2)C1` (centres undefined), the “Percent Effect” value is listed as 104%. The result for `COc1cccc(C(=O)N2CCCC(C(=O)CCc3ccccc3)C2)c1` (centres undefined) reads -1.62%. The figure for `CC(=O)Nc1ccc(CNC2CC(=O)N(Cc3cccc(F)c3)C2)cc1` (centres undefined) is -1.661%; for `Cc1cc(N2CCC(NC(=O)CCc3cnn(C)c3)CC2)nc(C)n1` it is -6.539%; for `O=C(NCCc1ccccc1)N1CC[C@@H]2CNS(=O)(=O)[C@@H]2CC1` it is -17.14%. In the case of `CC(C)(C)SCCCC(=O)N1CCC(Nc2cccnn2)CC1`, the “Percent Effect” value came to -0.09307%. For `CN(C)S(=O)(=O)N1CCCC1CC(=O)c1cccs1` (centres undefined), the “Percent Effect” value stood at -13.45%. Turning to `c1cnn(CC2CN(CC3CCCC3)CCO2)c1` (centres undefined), the “Percent Effect” value is reported as 7.004%. Consider `CNS(=O)(=O)CCNc1cc(C)nc2cc(C)nn12`, for which the “Percent Effect” value is -6.261%. The result for `CCn1nc(C)cc1C(=O)N1C[C@@H](CN(C)C)[C@@H](CO)C1` reads 107.3%; that for `CN(Cc1ccco1)Cc1cncc2c1CCN(c1ncccn1)C2.Cl.Cl`, 2.734%.

On to `CC(C)c1cc2c(O)nc(CSCC(=O)NCc3ccncc3)nc2s1`, for which the “Percent Effect” value is 17.11%. The figure for `Cc1noc(C2CCC3(CCN(C(=O)c4ccncn4)CC3)O2)n1` (centres undefined) is 97.14%; for `COc1cc(OC)cc(-c2cccc3c2OC(CN)C3)c1` (centres undefined) it is 2.272%; for `Cn1nnc2c1C(COCc1ccccn1)CN(C(=O)c1cccs1)C2.O=C(O)C(F)(F)F` (centres undefined) it is -3.747%. As for `O=C(c1nnn(-c2ccc(F)cc2)n1)N1CCC(O)CC1`, the “Percent Effect” value is 1.522%. `CCN(C)c1ncnc2c1CCN(Cc1ccoc1)CC2`: the “Percent Effect” value is 5.87%. As for `COCc1cccc(CNC(=O)CN2CCCC2c2noc(C)n2)c1` (centres undefined), the “Percent Effect” value stood at -0.5396%.

As for `CCOc1cc(NC(=O)C2CC(=O)N(c3cccc(OC)c3)C2)ncn1` (centres undefined), the “Percent Effect” value is given as -2.704%. Turning to `c1cnn(CC2CCCN2Cc2noc(C3CC3)n2)c1` (centres undefined), the “Percent Effect” value stood at 88.48%.

`COc1c(CNC(C)C(=O)NC2CCCC2)c(C)nn1C` (centres undefined): the “Percent Effect” value is 6.635%. The result for `CC(=O)Nc1nc(CN2CCn3c(nnc3C(C)C)C2)cs1` reads 134.2%; that for `COc1ccc(C2CCCN2C(=O)NCCNc2ncccn2)cc1` (centres undefined), -12.53%.

In the case of `CN1CCN(c2cc(NC(=O)c3cnccn3)ncn2)CC1`, the “Percent Effect” value is recorded as -2.529%. In the case of `CN(C)[C@@H]1CCN(c2ncccn2)[C@H]1Cc1ccccc1`, the “Percent Effect” value is listed as -9.311%. With `CCCn1ncc(CN2C[C@@H]3CCCN3C[C@@H]2CCSC)c1C`, the “Percent Effect” value is recorded as -13.92%. The result for `CCCc1nnc(N2CCC(N3CCCCCC3)CC2)o1` reads 12.1%; that for `CCn1cc(CN2CCCN(C(=O)CCSC)CC2)cn1`, 96.36%.

Turning to `COc1ccc2cc(CN(C)C(C)c3nc(C4CC4)no3)ccc2c1` (centres undefined), the “Percent Effect” value is 6.729%. The result for `CN(Cc1cnn(C)c1)c1nccc(-c2cc(C(=O)O)ccn2)n1` reads 109.1%; that for `CCN(CC)c1ncc(CNCC2CCCn3ccnc32)s1` (centres undefined), 9.152%; that for `O=C(c1ccc(Cl)cc1)N1CCC(N2CCCNC2=O)CC1`, 102%. The figure for `Cc1nn(C)c(C)c1CCC(=O)N1CCCOC(Cn2cccn2)C1` (centres undefined) is -1.849%; for `CSCC(C)N(C)C(=O)CN1CCN(c2ccccn2)CC1` (centres undefined) it is -3.468%. The figure for `Cn1cc(CN2CC[C@@H]3O[C@H](C(=O)N4CCOCC4)C[C@@H]32)cn1` is 5.245%. As for `Cc1cc(CN(C)C(=O)NC2CCCC2)no1`, the “Percent Effect” value is listed as -3.677%. `CCOCC1CN(C(=O)c2ccoc2)Cc2nn(C)cc21` (centres undefined): the “Percent Effect” value is -3.903%. The figure for `CC(C)[C@H](Nc1cc(-c2ccncc2)nc2ccnn12)C(N)=O` is -7.86%; for `O=C(c1ccc(O)c(Cl)c1)N(Cc1ccncc1)C1CC1` it is 5.687%; for `O=C(c1ccco1)N1CCCC2(CN(Cc3ccoc3)CCO2)C1` (centres undefined) it is -2.684%.

With `O=C1CC2(CCN(C(=O)c3ccc4c(c3)CCCO4)C2)C(=O)N1` (centres undefined), the “Percent Effect” value was found to be -2.87%. Regarding `COc1cccc(CN2CC[C@H](NC(C)=O)[C@@H](O)CC2)c1F`, the “Percent Effect” value is recorded as 34.02%. The result for `CS(=O)(=O)NCc1ccc(NC(=O)CC2=CCCCC2)cc1` reads 0.7476%.

With `O=C(O)C(F)(F)F.O=C(c1ccccc1)N1CCO[C@@H]2CN(c3cnccn3)C[C@@H]2C1`, the “Percent Effect” value turned out to be -2.123%. The result for `CC(C)(C)c1ncc(C(=O)NCCSc2ccccn2)c(O)n1` reads 2.392%; that for `COCCC(=O)N1CCN(CC2CC2)c2ccccc21`, -5.529%. As to `COc1c(C(=O)N2CCC(COCc3ccccc3)C2)c(C)nn1C` (centres undefined), the “Percent Effect” value was -0.4444%.

On to `CSCC(C)C(=O)NCc1c(C)nc2cc(=O)[nH]n2c1C` (centres undefined), for which the “Percent Effect” value is listed as -19.78%.

As to `CSC(C)C(=O)N1CCCN(c2ncccc2C#N)CC1` (centres undefined), the “Percent Effect” value turned out to be 94.48%.

`Cc1ccsc1C(=O)N1CCN(Cc2cscn2)CC1`: the “Percent Effect” value was 118.4%.
